From PubChem BioAssay (Tox21) come the findings set out here.

Unmarked numbers belong to inactive results. Results filed as inconclusive are left out. Calls of active or inactive are those of the source. The call rests on the fitted dose curve.

In assay [1] the target is Acetylcholinesterase (Homo sapiens) (UniProt P22303). The assay can be described thus: Acetylcholinesterase (AChE) small molecule antagonists: colormetric cell-based qHTS assay (AID 1347395). Further: nearly all actives have a fitted effect of over 30% in size. Further: potency means the concentration at half of the fitted maximal effect. The essentials: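 Neuroblastoma line SH-SY5Y supplied the enzyme; cells were preincubated with compound for 30 min at 37 C and 5% CO2. Acetylthiocholine with DTNB was then added for 90 min at 37 C, and thiocholine was measured by colour.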

For assay [2] the target is unchanged. Kind of assay: Acetylcholinesterase (AChE) small molecule antagonists: fluorescence cell-based qHTS assay (AID 1347398). Further: nearly all actives have a fitted effect of over 50% in size. Further: potency means the concentration at half of the fitted maximal effect. To be noted: Potency: AChE activity; outcome: AChE activity. The essentials:
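Endogenous acetylcholinesterase of SH-SY5Y neuroblastoma cells is measured in situ. After overnight attachment and 30 min compound exposure, cells receive acetylthiocholine and Thiolite Green; fluorescence is read after 40 min at room temperature.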

Assay [3] has the same target. Kind of assay: Acetylcholinesterase (AChE) small molecule antagonists: enzyme-based qHTS assay with human liver microsomes (AID 1347399). Further: nearly all actives have a fitted effect of over 60% in size. To be noted: Potency: qHTS inhibition; outcome: qHTS inhibition. The essentials: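 Recombinant human AChE (50 mU/mL in the enzyme mix) and human liver microsomes (0.25 mg/mL final) were preincubated with compound and NADPH (0.25 mg/mL final) for 30 min at 37 C. Acetylthiocholine/DTNB was then added; thiocholine was read colorimetrically after 10 min at room temperature.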

For assay [4] the target is unchanged. Kind of assay: Acetylcholinesterase (AChE) small molecule antagonists: enzyme-based qHTS assay (AID 1347397). Further: nearly all actives have a fitted effect of over 55% in size. To be noted: Potency: AChE enzyme activity inhibition; outcome: AChE enzyme activity inhibition. The essentials: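 Enzyme inhibition was scored from DTNB-detected thiocholine formed by recombinant human AChE acting on acetylthiocholine. The 30 min compound preincubation and 10 min substrate reaction were both run at room temperature, with DMSO as vehicle control.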
On the % scale 0 is the no-effect control and ±100 the full control effect.

Sequence of Acetylcholinesterase (Homo sapiens) (P22303 whole entry, looked up): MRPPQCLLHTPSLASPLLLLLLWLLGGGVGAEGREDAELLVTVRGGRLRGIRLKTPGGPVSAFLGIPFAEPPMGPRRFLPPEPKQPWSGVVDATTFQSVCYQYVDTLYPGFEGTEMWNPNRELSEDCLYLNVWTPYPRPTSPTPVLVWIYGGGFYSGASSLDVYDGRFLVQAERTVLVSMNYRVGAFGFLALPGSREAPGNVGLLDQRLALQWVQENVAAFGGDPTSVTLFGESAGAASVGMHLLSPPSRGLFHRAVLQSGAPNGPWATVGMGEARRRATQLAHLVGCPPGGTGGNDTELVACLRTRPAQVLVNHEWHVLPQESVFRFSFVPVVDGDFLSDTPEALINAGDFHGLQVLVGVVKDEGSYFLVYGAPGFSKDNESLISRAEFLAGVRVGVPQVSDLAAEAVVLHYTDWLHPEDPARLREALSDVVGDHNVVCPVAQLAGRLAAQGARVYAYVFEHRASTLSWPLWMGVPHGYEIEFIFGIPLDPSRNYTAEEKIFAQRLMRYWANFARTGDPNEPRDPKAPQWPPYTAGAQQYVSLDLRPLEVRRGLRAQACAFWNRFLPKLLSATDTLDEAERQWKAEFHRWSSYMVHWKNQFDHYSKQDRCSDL

For the compound `CN(C)C(=O)Nc1ccc(Oc2ccc(Cl)cc2)cc1`, the Potency entry in assay [1], in assay [2] and in assay [3] was “inactive” each time.

`CCOC(=O)c1ccccc1O`: the Potency entry in assay [1], in assay [2] and in assay [3] was “inactive” each time.

Turning to `O=C(Nc1ccc(S(=O)(=O)N2CCOCC2)cc1)c1cc(Cl)ccc1NS(=O)(=O)c1ccc(Cl)s1`, the Potency entry in assay [1], in assay [2] and in assay [3] was “inactive” throughout.

As to `N=C1C=CC(=C(c2ccc(N)cc2)c2ccc(N)cc2)C=C1`, the Potency entry in assay [1] and in assay [3] was “inactive” in each case. In assay [2], the Potency is 39.9 µM (active).

As to `CCCCCCCCCCCCOCCOS(=O)(=O)O`, the Potency entry in assay [1], in assay [2] and in assay [3] was “inactive” each time.

On to `CN1CCN(c2ccccc2/C=C2\SCCN(c3ccc(Cl)c(Cl)c3)C2=O)CC1`, for which the Potency entry in assay [1] and in assay [3] was “inactive” throughout. Also, the Potency in assay [2] is 39.9 µM (active).

For the compound `CC(C)CC(O)CC(C)C`, the Potency result in assay [1], in assay [2] and in assay [3] was “inactive” throughout.

As to `CC1=NN(c2ccc(S(=O)(=O)O)cc2)C(=O)C1N=Nc1ccccc1` (stereo unspecified), the Potency result in assay [1], in assay [2] and in assay [3] was “inactive” each time.

For `CCCCCCCCCCCCCCOS(=O)(=O)O`, the Potency entry in assay [1], in assay [2] and in assay [3] was “inactive” throughout.

On to `CC1=CP(=O)(c2ccccc2)CC1` (stereo unspecified), for which the Potency entry in assay [1], in assay [2] and in assay [3] was “inactive” each time.

`CCCCCC/C=C\CCCCCCCC(=O)O`: the Potency result in assay [1], in assay [2] and in assay [3] was “inactive” in each case.

As to `CCN(CC)c1cccc(O)c1`, the Potency in assay [1] is 36.3 µM (active); in assay [2], 32.4 µM (active). Also, the Potency entry in assay [3] is “inactive”.

`O=C(OC[C@H]1O[C@@H](OC(=O)c2cc(O)c(O)c(OC(=O)c3cc(O)c(O)c(O)c3)c2)[C@H](OC(=O)c2cc(O)c(O)c(OC(=O)c3cc(O)c(O)c(O)c3)c2)[C@@H](OC(=O)c2cc(O)c(O)c(OC(=O)c3cc(O)c(O)c(O)c3)c2)[C@@H]1OC(=O)c1cc(O)c(O)c(OC(=O)c2cc(O)c(O)c(O)c2)c1)c1cc(O)c(O)c(OC(=O)c2cc(O)c(O)c(O)c2)c1`: in assay [1], the activity, negative = inhibition is 1.72% [at 23.6 µM]. In addition, the activity change, negative = inhibition in assay [2] was -11.1% [at 23.8 µM]; in assay [3], -0.451% [at 23.6 µM].

As for `Clc1cc(Cl)cc(Cl)c1`, the Potency result in assay [1], in assay [2] and in assay [3] was “inactive” throughout.

In the case of `CN(C)CCCNCCCN`, the Potency in assay [1] and in assay [2] was 35.4 µM (active) in each case. Moreover, the Potency result in assay [3] was “inactive”.

In the case of `OCCC(F)(F)C(F)(F)C(F)(F)C(F)(F)C(F)(F)C(F)(F)F`, the Potency result in assay [1], in assay [2] and in assay [3] was “inactive” throughout.

As to `c1ccc(CCCc2ccccn2)cc1`, the Potency result in assay [1], in assay [2] and in assay [3] was “inactive” throughout.

`CCn1c(=O)c2c(nc(/C=C/c3ccc(OC)c(OC)c3)n2C)n(CC)c1=O`: the Potency result in assay [1], in assay [2] and in assay [3] was “inactive” each time.

In the case of `O=C1NCCN1CCN1CCC(c2cn(-c3ccc(F)cc3)c3ccc(Cl)cc23)CC1`, the Potency entry in assay [1] and in assay [3] was “inactive” in each case. Besides, the Potency in assay [2] was 24.5 µM (active).

As to `CCN(CC)c1ccc(N)cc1`, the Potency in assay [1] and in assay [2] was 32.6 µM (active) in each case. Moreover, the Potency entry in assay [3] was “inactive”.

On to `O=C1CCC(=O)N1`, for which the Potency result in assay [1], in assay [2] and in assay [3] was “inactive” throughout.

With `CC(C)CCCCCCCCCCCCCCC(=O)O`, the Potency entry in assay [1], in assay [2] and in assay [3] was “inactive” throughout.

For the compound `O=C(Nc1ccc(Cl)c(Cl)c1)c1cc(Cl)cc(Cl)c1O`, the Potency result in assay [1], in assay [2] and in assay [3] was “inactive” throughout.

On to `CCCCC/C=C\C/C=C\CCCCCCCC(=O)NC(C)c1ccccc1` (stereo unspecified), for which the Potency entry in assay [1], in assay [2] and in assay [3] was “inactive” each time.

Regarding `Cn1c(=O)cc(Oc2ccc(F)cc2F)c2cnc(NCC(C)(C)O)nc21`, the Potency in assay [1] and in assay [2] was 28.3 µM (active) each time. Further, in assay [3], the Potency result is “inactive”.

Turning to `COc1cc2nc(N(C)CCCNC(=O)C3CCCO3)nc(N)c2cc1OC` (stereo unspecified), the Potency in assay [1] was 17.4 µM (active); in assay [2], 15.5 µM (active). Also, the Potency entry in assay [3] is “inactive”.

With `CCN1/C(=C/C=C/c2sc3ccccc3[n+]2CC)Sc2ccccc21`, the values for the Potency in assay [1] and in assay [2] were 10.7 µM (active) and 6.74 µM (active), respectively. Moreover, in assay [3], the activity change, negative = inhibition is 4.36% [at 23.6 µM].

In the case of `COc1ccc(N=Nc2cc(C)c(N=Nc3ccc(S(=O)(=O)O)cc3)cc2OC)cc1`, the Potency result in assay [1], in assay [2] and in assay [3] was “inactive” each time.

`CCCCCC(=O)CC`: the Potency entry in assay [4] is “inactive”.

Regarding `O=C(OCC(COC(=O)c1cccnc1)(COC(=O)c1cccnc1)COC(=O)c1cccnc1)c1cccnc1`, the Potency result in assay [4], in assay [2] and in assay [3] was “inactive” in each case.

On to `Nc1ccc(S(=O)(=O)Nc2ccccc2)cc1`, for which the Potency result in assay [4], in assay [2] and in assay [3] was “inactive” throughout.

As for `CNC(C)=O`, the Potency result in assay [4] and in assay [2] was “inactive” each time.

With `CCCn1cc[n+](C)c1C`, the Potency entry in assay [4], in assay [2] and in assay [3] was “inactive” each time.

As for `CCCCCCCCCCCC(=O)NCCCN(C)C`, the Potency entry in assay [4] and in assay [3] was “inactive” in each case. The Potency in assay [2] was 31.7 µM (active).

As to `COc1ccc(C(=O)c2ccc(OC)cc2O)c(O)c1`, the Potency entry in assay [4], in assay [2] and in assay [3] was “inactive” each time.

`CN1CCN(c2cc3c(nn2)Oc2ccccc2N3C)CC1`: in assay [4], the activity change, negative = inhibition was -13.5% [at 23.6 µM].

As to `CCN1CCCC1CNC(=O)c1cc(S(N)(=O)=O)ccc1OC` (stereo unspecified), the Potency result in assay [4] and in assay [2] was “inactive” each time.

On to `CC(=O)OCC(=O)[C@@]12OC(C)(C)O[C@@H]1C[C@H]1[C@@H]3C[C@H](F)C4=CC(=O)C=C[C@]4(C)[C@@]3(F)[C@@H](O)C[C@@]12C`, for which the Potency result in assay [4], in assay [2] and in assay [3] was “inactive” in each case.

Take `COc1ccccc1NC(=O)c1cc2ccccc2cc1O`: the Potency entry in assay [4] and in assay [2] was “inactive” in each case.

`CC(=O)OC(OC(C)=O)c1ccc([N+](=O)[O-])o1`: the Potency entry in assay [4], in assay [2] and in assay [3] was “inactive” each time.

Regarding `C=CCN(CC=C)CC=C`, the Potency entry in assay [4], in assay [2] and in assay [3] was “inactive” in each case.
